About 83,000 compounds went through this panel and 20% of them were active in at least one assay; those are over-represented in the sample as a whole.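 Method: cells in 96-well plates; compound added at one concentration; 48 h incubation; percent growth measured; values under 10 scored active.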 Activity calls are given as the source filed them.
test system: OVCAR-5 ovarian; test: NCI-60 one-dose screen, 48 h (100 = growth as untreated, 0 = no growth, -100 = all killed); settings: 10 µM unless noted

Row | SMILES | growth
1 | COC(=O)Cc1cc(COC(C)=O)ccc1C | 103% (inactive)
2 | Cc1ccc(/C=N/NC(N)=S)s1 | 104% (inactive)
3 | Cc1cc(=O)n(Nc2ccccc2)c(O)c1C#N | 105% (inactive)
4 | CN(C)c1ccc(O)c2c1CC1CC3C(N(C)C)C(=O)C(C(N)=O)=C(O)C3(O)C(=O)C1=C2O (stereo not drawn) | 63.4% (inactive)
5 | C/C(=N\N=C(/C)c1cccc([N+](=O)[O-])c1)c1cccc([N+](=O)[O-])c1 | 97.9% (inactive)
6 | CC(=O)c1ccc(C)cc1 | 104% (inactive)
7 | O=C1Nc2ccccc2/C1=C\c1ccccc1O | 94.4% (inactive)
8 | CCOC(=O)Nc1nccs1 | 110% (inactive)
9 | CCNC(=O)Oc1ccc[nH]c1=O | 102% (inactive)
10 | CC(=O)OCC1OC(n2cnc3c(=S)nc(N)[nH]c32)C(OC(C)=O)C1OC(C)=O (stereo not drawn) | 70% (inactive)
11 | CCOC(=O)CNC | 97.2% (inactive)
12 | CC(c1ccccc1)N(C)C (stereo not drawn) | 92.8% (inactive)
13 | COC1CC(OC(=O)c2ccc([N+](=O)[O-])cc2)C(COC(=O)c2ccc([N+](=O)[O-])cc2)O1 (stereo not drawn) | 99.7% (inactive)
14 | Nc1cccc2cccc(O)c12 | 103% (inactive)
15 | CC(CCC#N)(CCC#N)C(=O)c1ccccc1 | 109% (inactive)
16 | O=[N+]([O-])c1c(Cl)ncnc1Cl | 85.7% (inactive)
17 | COc1ccc2c(Cl)cc(NC(=O)Nc3c(C)cccc3C)nc2c1 | 83% (inactive)
18 | Cc1nc(O)cc(=O)[nH]1 | 110% (inactive)
19 | Cc1ccc(C)c2c1CCC2=O | 95.8% (inactive)
20 | O=C(OC1CCCC1)c1ccccc1Cl | 96.2% (inactive)
21 | CC(C)c1ccc(C(=O)OCCCl)cc1 | 96.5% (inactive)
22 | N#Cc1ccc(OC(=O)Nc2cc(Cl)cc(Cl)c2)cc1 | 9.02% [100 µM] (active)
23 | CCOC(=O)C(C#N)=C1CCN(C)CC1 | 111% (inactive)
24 | COC(CCCl)c1ccc(Cl)cc1 (stereo not drawn) | 96.2% (inactive)
25 | CCOc1ccc(C(=O)NCC(C)C)cc1 | 105% (inactive)
26 | COc1ccc(C2CCCCC2=O)cc1 (stereo not drawn) | 96.9% (inactive)
27 | O=S(=O)(c1ccc(NC(=S)NCc2cccnc2)cc1)N1CCCCC1 | 59.8% (inactive)
28 | Cc1ccc(NC(=O)c2ccccc2Cl)cc1 | 99.1% (inactive)
29 | Nc1ccccc1SC1CC(=O)N(c2ccc(Cl)c(Cl)c2)C1=O (stereo not drawn) | 104% (inactive)
30 | N#C/C(=C\c1ccc2c(c1)OCO2)c1ccccc1 | 79.6% (inactive)

test system: OVCAR-4 ovarian; test: as above; settings: 10 µM unless noted

Row | SMILES | growth
31 | COC(=O)Cc1cc(COC(C)=O)ccc1C | 114% (inactive)
32 | Cc1ccc(/C=N/NC(N)=S)s1 | 110% (inactive)
33 | Cc1cc(=O)n(Nc2ccccc2)c(O)c1C#N | 108% (inactive)
34 | CN(C)c1ccc(O)c2c1CC1CC3C(N(C)C)C(=O)C(C(N)=O)=C(O)C3(O)C(=O)C1=C2O (stereo not drawn) | 57.8% (inactive)
35 | C/C(=N\N=C(/C)c1cccc([N+](=O)[O-])c1)c1cccc([N+](=O)[O-])c1 | 42.1% (inactive)
36 | CC(=O)c1ccc(C)cc1 | 112% (inactive)
37 | O=C1Nc2ccccc2/C1=C\c1ccccc1O | 80.9% (inactive)
38 | CCOC(=O)Nc1nccs1 | 109% (inactive)
39 | CC(CO)(CO)C(=O)O | 105% (inactive)
40 | CCOC(=O)CNC | 96.5% (inactive)
41 | CC(c1ccccc1)N(C)C (stereo not drawn) | 77.3% (inactive)
42 | COC1CC(OC(=O)c2ccc([N+](=O)[O-])cc2)C(COC(=O)c2ccc([N+](=O)[O-])cc2)O1 (stereo not drawn) | 97% (inactive)
43 | Nc1cccc2cccc(O)c12 | 83.1% (inactive)
44 | CC(CCC#N)(CCC#N)C(=O)c1ccccc1 | 90% (inactive)
45 | O=[N+]([O-])c1c(Cl)ncnc1Cl | 103% (inactive)
46 | NS(=O)(=O)c1cc(=O)[nH]c(=O)[nH]1 | 110% (inactive)
47 | COc1ccc2c(Cl)cc(NC(=O)Nc3c(C)cccc3C)nc2c1 | -14.7% (active)

Row | SMILES | growth
48 | CC(=O)c1cccc(O)c1 | 93.6% (inactive)
49 | Cc1nc(O)cc(=O)[nH]1 | 114% (inactive)
50 | Cc1ccc(C)c2c1CCC2=O | 105% (inactive)
51 | O=C(OC1CCCC1)c1ccccc1Cl | 107% (inactive)
52 | CC(C)c1ccc(C(=O)OCCCl)cc1 | 104% (inactive)
53 | CCCCNC(=O)c1ccc(OCC)cc1 | 101% (inactive)
54 | N#Cc1ccc(OC(=O)Nc2cc(Cl)cc(Cl)c2)cc1 | 11.4% [100 µM] (inactive)
55 | CCOC(=O)C(C#N)=C1CCN(C)CC1 | 119% (inactive)
56 | COC(CCCl)c1ccc(Cl)cc1 (stereo not drawn) | 108% (inactive)
57 | CCOc1ccc(C(=O)NCC(C)C)cc1 | 97.2% (inactive)
58 | COc1ccc(C2CCCCC2=O)cc1 (stereo not drawn) | 103% (inactive)
59 | O=S(=O)(c1ccc(NC(=S)NCc2cccnc2)cc1)N1CCCCC1 | 95.6% (inactive)
60 | Cc1ccc(NC(=O)c2ccccc2Cl)cc1 | 107% (inactive)
61 | OCC1CCC(O)C(CO)N1 (stereo not drawn) | 94.6% (inactive)
62 | CCCCCCCCNC(=O)C(C)C | 96.9% (inactive)
63 | N#C/C(=C\c1ccc2c(c1)OCO2)c1ccccc1 | 99.8% (inactive)
